Drawing on the antibiotic and cytotoxicity screens of Wong et al. (2023), this text covers cytotoxicity call for 61 compounds.

Hit rate of the full screen: of about 39,000 compounds, about 1,500 (3.8%) were called active. For the sample, actives were picked, then their nearest neighbours and some compounds at random.

In the experiment the test system is HSkMC (human skeletal muscle cells). The experiment is described as follows: cytotoxicity call (relative viability < 0.9). Particulars: 10 µM.
As for `C[C@@H]1CCCCO[C@H](CN(C)Cc2ccc(Cl)c(Cl)c2)[C@@H](C)CN([C@@H](C)CO)C(=O)c2cc(NC(=O)Nc3ccc4c(c3)OCO4)ccc2O1`, the cytotoxicity call was “inactive”.

Regarding `COc1ccc(NC(=O)Nc2ccc3c(c2)CC(=O)N([C@H](C)CO)C[C@@H](C)[C@H](CN(C)Cc2ccc(C(F)(F)F)cc2)O3)cc1`, the cytotoxicity call is “inactive”.

For `C[C@@H]1CCCCO[C@@H](CN(C)C(=O)CCC(F)(F)F)[C@@H](C)CN([C@@H](C)CO)C(=O)c2cc(NC(=O)c3ccccc3)ccc2O1`, the cytotoxicity call is “inactive”.

Take `C[C@H]1CN([C@@H](C)CO)C(=O)Cc2cc(NC(=O)Nc3ccc(C(F)(F)F)cc3)ccc2O[C@H]1CN(C)C(=O)Nc1ccc(F)cc1`: the cytotoxicity call was “inactive”.

Regarding `C[C@@H]1CN([C@@H](C)CO)C(=O)Cc2cc(NC(=O)Cc3cn(C)c4ccccc34)ccc2O[C@H]1CN(C)Cc1ccc(Cl)c(Cl)c1`, the cytotoxicity call is “inactive”.

Regarding `Cc1cc(C)c(NC(=O)CN(CC(=O)O)CC(=O)O)c(C)c1Br`, the cytotoxicity call was “inactive”.

For the compound `Cc1ccc(S(=O)(=O)N(C)C[C@H]2Oc3ncc(C#CCC(C)C)cc3C(=O)N([C@@H](C)CO)C[C@H]2C)cc1`, the cytotoxicity call is “inactive”.

Turning to `C[C@@H]1CN([C@@H](C)CO)C(=O)c2cccc(NC(=O)Nc3ccccc3)c2O[C@H]1CN(C)Cc1ccc(-c2ccccc2)cc1`, the cytotoxicity call was “active”.

For the compound `COc1ccc(S(=O)(=O)Nc2ccc3c(c2)CC(=O)N([C@@H](C)CO)C[C@@H](C)[C@@H](CN(C)Cc2ccc(Cl)c(Cl)c2)O3)cc1`, the cytotoxicity call was “active”.

Consider `C[C@H](CO)N1C[C@H](C)[C@H](CN(C)C(=O)c2cnccn2)Oc2ncc(-c3cccc(C#N)c3)cc2C1=O`, for which the cytotoxicity call was “inactive”.

In the case of `C[C@H](CO)N1C[C@H](C)[C@H](CN(C)S(=O)(=O)c2cccs2)Oc2c(NS(=O)(=O)c3ccccc3)cccc2C1=O`, the cytotoxicity call is “inactive”.

Regarding `CC(=O)Nc1ncc(CN2CCOCC2)s1`, the cytotoxicity call is “inactive”.

`CC(=O)OC1CC(C)(C)C(=C=C/C(C)=C/C=C/C(C)=C/C=C/C=C(C)/C=C/C=C(\C)C(=O)CC23OC2(C)CC(O)CC3(C)C)C(C)(O)C1` (stereo unspecified): the cytotoxicity call was “inactive”.

For `CN1C[C@@H](N)CC1=O`, the cytotoxicity call was “inactive”.

Consider `Cc1ccc(S(=O)(=O)Nc2ccc3c(c2)C(=O)N([C@@H](C)CO)C[C@@H](C)[C@@H](CN(C)Cc2ccc(C(F)(F)F)cc2)OCCCC[C@H](C)O3)cc1`, for which the cytotoxicity call is “inactive”.

For the compound `COc1ccc(NC(=O)Nc2ccc3c(c2)C(=O)N([C@H](C)CO)C[C@H](C)[C@@H](CN(C)C(=O)Nc2cccc4ccccc24)O3)cc1`, the cytotoxicity call was “inactive”.

With `CCCCC(=O)c1ccc(O)cc1`, the cytotoxicity call is “inactive”.

For `NCc1nncn1-c1ccccc1`, the cytotoxicity call was “inactive”.

Turning to `COc1ccc(S(=O)(=O)Nc2ccc3c(c2)C(=O)N([C@H](C)CO)C[C@H](C)[C@H](CN(C)Cc2ccc(Cl)c(Cl)c2)OCCCC[C@H](C)O3)cc1`, the cytotoxicity call was “active”.

Take `C[C@@H]1CN([C@@H](C)CO)C(=O)c2cc(NC(=O)Nc3ccccc3)ccc2O[C@@H]1CN(C)C(=O)Nc1ccc(C(F)(F)F)cc1`: the cytotoxicity call was “inactive”.

As for `C[C@H](CO)N1C[C@H](C)[C@@H](CN(C)Cc2ccc(Cl)c(Cl)c2)Oc2c(NC(=O)Nc3ccc4c(c3)OCO4)cccc2C1=O`, the cytotoxicity call was “active”.

With `CCOC(=O)[C@H]1C/C=C/C[C@H](C(=O)OCC)C(=O)O[C@H]2[C@@H](OC)O[C@H](CO)[C@@H](OC(=O)Nc3ccccc3)[C@@H]2OC1=O`, the cytotoxicity call was “inactive”.

For the compound `CC1C=CC=CC=CC=CC=CC=CC=CC(OC2OC(C)C(O)C(N)C2O)CC2OC(O)(CC(O)CC(O)C(O)CCC(O)CC(O)CC(=O)OC(C)C(C)C1O)CC(O)C2C(=O)O` (stereo unspecified), the cytotoxicity call is “inactive”.

For the compound `C[C@@H]1CN([C@H](C)CO)C(=O)Cc2cc(NC(=O)Nc3ccc(C(F)(F)F)cc3)ccc2O[C@H]1CN(C)Cc1ccc(-c2ccccc2)cc1`, the cytotoxicity call was “active”.

As for `C[C@@H]1CN([C@@H](C)CO)C(=O)c2cc(NC(=O)CCCCCC(=O)Nc3ccccc3N)ccc2O[C@H]1CN(C)C(=O)Nc1ccc(F)cc1`, the cytotoxicity call was “inactive”.

As for `COc1ccc(NC(=O)N2C[C@@H](O)COC[C@@H]3O[C@H](CC(=O)NC4Cc5ccccc5C4)CC[C@H]32)cc1`, the cytotoxicity call was “inactive”.

For the compound `COc1ccc(NC(=O)N(C)C[C@H]2OCCCC[C@@H](C)Oc3ccc(NC(=O)C4CCCCC4)cc3C(=O)N([C@@H](C)CO)C[C@H]2C)cc1`, the cytotoxicity call was “inactive”.

As for `C[C@@H]1CCCCO[C@H](CN(C)S(=O)(=O)c2cccs2)[C@H](C)CN([C@@H](C)CO)C(=O)c2cc(NC(=O)Nc3ccccc3)ccc2O1`, the cytotoxicity call was “inactive”.

For `C=CCNC(=O)[C@@H]1[C@H]2C(=O)O[C@H](c3ccccc3)[C@H](c3ccccc3)N2[C@H](c2ccc(O)cc2)[C@@]12C(=O)N(C(=O)OCCOC)c1ccc(C#Cc3ccc(OC)cc3)cc12`, the cytotoxicity call was “inactive”.

`NC[C@@H](CO)Cc1ccsc1`: the cytotoxicity call is “inactive”.

On to `C[C@H]1CN([C@@H](C)CO)C(=O)c2cc(C#CC3(O)CCCC3)cnc2O[C@@H]1CN(C)C(=O)Cc1ccncc1`, for which the cytotoxicity call was “inactive”.

With `Cc1noc(C)c1S(=O)(=O)N(C)C[C@H]1OCCCC[C@@H](C)Oc2ccc(NS(C)(=O)=O)cc2C(=O)N([C@@H](C)CO)C[C@@H]1C`, the cytotoxicity call was “inactive”.

On to `C[C@@H]1CN([C@H](C)CO)C(=O)Cc2cc(NS(=O)(=O)c3ccccc3)ccc2O[C@@H]1CN(C)Cc1ccc2c(c1)OCO2`, for which the cytotoxicity call is “inactive”.

With `C[C@@H]1CN([C@@H](C)CO)C(=O)c2cc(NC(=O)Nc3ccc(C(F)(F)F)cc3)ccc2O[C@@H](C)CCCCO[C@H]1CN(C)Cc1ccc2c(c1)OCO2`, the cytotoxicity call is “active”.

As to `C[C@H]1CCCCO[C@H](CN(C)Cc2ccc(C(F)(F)F)cc2)[C@@H](C)CN([C@@H](C)CO)C(=O)c2cc(NC(=O)Nc3ccc(F)cc3)ccc2O1`, the cytotoxicity call was “inactive”.

Regarding `COc1ccc(CN(C)C[C@H]2Oc3ccc(NC(=O)Nc4ccc(C(F)(F)F)cc4)cc3CC(=O)N([C@@H](C)CO)C[C@@H]2C)cc1`, the cytotoxicity call is “inactive”.

As for `C[C@H](O)C#Cc1ccc2c(c1)O[C@@H](CN(C)C(=O)Cc1ccccn1)[C@H](C)CN([C@@H](C)CO)S2(=O)=O`, the cytotoxicity call was “inactive”.

As for `C[C@@H]1CN([C@@H](C)CO)C(=O)Cc2cc(NC(=O)Cc3ccccc3)ccc2O[C@H]1CN(C)Cc1ccc(C(F)(F)F)cc1`, the cytotoxicity call was “inactive”.

Regarding `CCOC(=O)C1CCN(c2cn[nH]c(=O)n2)CC1`, the cytotoxicity call was “inactive”.

`Nc1ccc(NC(=O)CCN2CCOCC2)cc1`: the cytotoxicity call is “inactive”.

Turning to `CCC1C=C2C(=O)OC(=O)C2CC2=C(C(=O)OC2=O)C(OC(C)=O)C1CC` (stereo unspecified), the cytotoxicity call is “inactive”.

For the compound `CCCN(C)C[C@H]1OCCCC[C@H](C)Oc2ccc(NC(=O)NC3CCCCC3)cc2C(=O)N([C@@H](C)CO)C[C@H]1C`, the cytotoxicity call is “inactive”.

On to `C[C@H]1CN([C@@H](C)CO)C(=O)c2cc(NC(=O)NC3CCCCC3)ccc2O[C@@H]1CN(C)Cc1ccc(-c2ccccc2)cc1`, for which the cytotoxicity call is “inactive”.

For `C=CCC[C@H](Cc1ccc(F)cc1)C(=O)O[C@@H](CNC(=O)[C@@H](CC=C)CC(=O)N(CCO)Cc1ccccc1)c1ccccc1`, the cytotoxicity call is “active”.

On to `O=C(N[C@@H](c1cccnc1)c1ccc2c(c1)OCO2)C1CCN(CCOc2ccc(Cl)cc2Cl)CC1`, for which the cytotoxicity call is “inactive”.

Regarding `C[C@H]1CN([C@@H](C)CO)C(=O)Cc2cc(NC(=O)Nc3cccc4ccccc34)ccc2O[C@@H]1CN(C)C(=O)Nc1ccccc1`, the cytotoxicity call was “inactive”.

Turning to `C=CCC[C@@H](Cc1ccc(F)cc1)C(=O)OC[C@@H](Cc1c[nH]c2ccccc12)NC(=O)[C@H](CC=C)CC(=O)N(CCO)Cc1ccccc1`, the cytotoxicity call was “active”.

With `CC(=O)NCCCC[C@@H]1NC(=O)[C@H]2C[C@@H](C(=O)NCc3ccc(F)cc3)[C@@H](c3ccc(O)cc3)N2C1=O`, the cytotoxicity call is “inactive”.

On to `COc1ccc(CN(C)C[C@H]2Oc3c(NS(C)(=O)=O)cccc3C(=O)N([C@H](C)CO)C[C@H]2C)cc1`, for which the cytotoxicity call is “inactive”.

On to `C[C@@H]1CCCCO[C@@H](CN(C)Cc2ccc(Cl)c(Cl)c2)[C@@H](C)CN([C@@H](C)CO)C(=O)c2cc(NC(=O)Nc3ccc4c(c3)OCO4)ccc2O1`, for which the cytotoxicity call was “active”.

`COCCOC(=O)N1C(=O)[C@@]2(c3cc(C#CC4=CCCCC4)ccc31)[C@H](C(=O)N1CCc3cc(OC)c(OC)cc3C1)[C@H]1C(=O)O[C@H](c3ccccc3)[C@H](c3ccccc3)N1[C@@H]2c1ccccc1OCCO`: the cytotoxicity call was “active”.

For the compound `C[C@@H]1CN([C@H](C)CO)C(=O)Cc2cc(NC(=O)Cc3cn(C)c4ccccc34)ccc2O[C@@H]1CN(C)Cc1ccc(Cl)c(Cl)c1`, the cytotoxicity call is “inactive”.

With `C[C@@H]1CN([C@@H](C)CO)C(=O)Cc2cc(NC(=O)Nc3ccc(F)cc3)ccc2O[C@H]1CN(C)Cc1ccc(Cl)c(Cl)c1`, the cytotoxicity call is “active”.

Consider `O=C(C[C@H]1CC[C@@H](NC(=O)Cc2ccccn2)[C@H](CO)O1)NCCc1ccncc1`, for which the cytotoxicity call is “inactive”.

For `C[C@H]1CN([C@@H](C)CO)C(=O)c2cc(NS(=O)(=O)c3ccc(F)cc3)ccc2O[C@H]1CN(C)Cc1ccncc1`, the cytotoxicity call was “inactive”.

As for `C[C@@H]1CCCCO[C@H](CN(C)Cc2ccc(C(F)(F)F)cc2)[C@H](C)CN([C@@H](C)CO)C(=O)c2cc(NC(=O)NC3CCCCC3)ccc2O1`, the cytotoxicity call was “active”.

In the case of `C[C@@H]1CN([C@H](C)CO)C(=O)c2cccc(NC(=O)Nc3ccc(C(F)(F)F)cc3)c2O[C@@H]1CN(C)Cc1ccccc1`, the cytotoxicity call is “inactive”.

Regarding `C[C@@H]1CN([C@@H](C)CO)C(=O)c2cccc(NC(=O)C3CCCCC3)c2O[C@H]1CN(C)Cc1ccc(Oc2ccccc2)cc1`, the cytotoxicity call is “inactive”.

As for `COc1ccccc1CNC(=O)C[C@@H]1C[C@H]2c3cc(NC(=O)c4cccnc4)ccc3O[C@H]2[C@@H](CO)O1`, the cytotoxicity call was “inactive”.

As to `Cc1ccc(C(N)=S)c(=O)[nH]1`, the cytotoxicity call is “inactive”.

Turning to `CC(=NNC(=O)c1nnn(-c2nonc2N)c1CN1CCC(C)CC1)c1cccc(Br)c1`, the cytotoxicity call is “inactive”.
